Test results reported in paper PMC4552634, “A New Set of Chemical Starting Points with Plasmodium falciparum Transmission-Blocking Potential for Antimalarial Drug Discovery” (PLoS ONE, 2015).
Screen size: about 13,000 compounds; about 3,200 (25%) showed an effect of 50% or more. This is one part of the list.

Test system: P. falciparum stage V gametocytes
Design: BacTiter-Glo ATP luminescence viability of purified stage V gametocytes in 384-well plates, per cent inhibition versus DMSO
Settings: 48 h, 5 µM; inhibitor

Q: `FC(F)(F)c1ccc2nc(-c3cccc(-c4cccc(CN5CCN(c6ccncc6)CC5)c4)c3)[nH]c2c1` [TCMDC-132911] was tested. Which “% Inhibition” value did it give?
A: -29.28%

Q: For `Cc1cc(N[C@@H](Cc2ccccc2)C(=O)NCc2cccc(F)c2)nc(NCCc2ccccc2)n1` [TCMDC-134773], which “% Inhibition” value is on record?
A: 75.65%

Q: How did the “% Inhibition” value turn out when `O=c1[nH]c(NCCCNCc2cc3c(Cl)cc(Cl)cc3[nH]2)nc2ccsc12` [TCMDC-139925] was run?
A: -0.4742%

Q: With `O=C(Nc1c(F)cccc1F)c1cccc(-c2nn3ccccc3c2-c2ccnc(Nc3cccc(-c4cnco4)c3)n2)c1` [TCMDC-135743] as the compound, how does the “% Inhibition” value read?
A: -41.11%

Q: Which “% Inhibition” value does the source give for `COc1ccc(C(=O)N2CCC3(CC2)C(=O)N(CC(=O)NC2CCCCC2)CN3c2ccccc2)c(OC)c1` [TCMDC-125169] here?
A: -35.99%

Q: `Cn1nccc1C(=O)NCCNCc1ccc(-c2cccc(-c3nc4cc(F)ccc4[nH]3)c2)cc1.O=C(O)C(F)(F)F` [TCMDC-133016] was tested. Which “% Inhibition” value did it give?
A: -24.65%

Q: Which “% Inhibition” value does the source give for `COc1ccc2nc(C)cc(NN=Cc3ccccc3[N+](=O)[O-])c2c1` [TCMDC-142087] here?
A: 48.43%

Q: `Cc1ccc(-c2ccc3c(c2)C=C(C(=O)NC2CCN(CCNC(=O)c4cccs4)CC2)CCC3)cc1` [TCMDC-141949] was tested. Which “% Inhibition” value did it give?
A: -0.2388%

Q: For `CC(C)CNCc1ccc(-c2cccc(CN(C(=O)NC3CCCCC3)C3CCN(Cc4ccccc4)CC3)c2)cc1` [TCMDC-140628], which “% Inhibition” value is on record?
A: 92.69%

Q: For `O=C(NCC1CCN(CC2CCCCC2)C1)c1cc(-c2cccc(C(F)(F)F)c2)cs1.O=C(O)C(F)(F)F` (stereo not drawn) [TCMDC-134422], which “% Inhibition” value is on record?
A: 101.5%

Q: With `Cc1cc2nc(-c3ccc(C(=O)NCc4cccc(F)c4)cc3)[nH]c2cc1C` [TCMDC-140432] as the compound, how does the “% Inhibition” value read?
A: -28.29%

Q: `CCc1c[nH]c2c(N3CCCS3(=O)=O)cc(C(=O)N[C@@H](Cc3ccccc3)[C@H](O)CNC(C)(C)c3cccc(C(F)(F)F)c3)cc12` [TCMDC-135172] was tested. Which “% Inhibition” value did it give?
A: 20.21%

Q: Which “% Inhibition” value does the source give for `NCCc1cccc(-c2cnc3[nH]cc(-c4ccc(C(=O)O)cc4)c3c2)c1.O=C(O)C(F)(F)F` [TCMDC-136363] here?
A: -2.826%

Q: With `O=S(=O)(NC1CCN(c2ccnc3cc(Cl)ccc23)C1)c1cccc(F)c1` (stereo not shown) [TCMDC-133657] as the compound, how does the “% Inhibition” value read?
A: -15.22%

Q: For `Oc1cccc(Nc2ccnc3cc(-c4cc5ccccc5o4)ccc23)c1` [TCMDC-138287], which “% Inhibition” value is on record?
A: -55.42%

Q: Which “% Inhibition” value does the source give for `O=C(Nc1ccc(-c2csc(-c3nc4ccccc4[nH]3)c2)cc1)Nc1ccc(Cl)c(Cl)c1` [TCMDC-133271] here?
A: -42.33%

Q: For `CC1(C)CN(CCC2CCC(NC(=O)/C=C/c3ccc(F)cc3F)CC2)Cc2ccc(C#N)cc21` (stereo not shown) [TCMDC-139504], which “% Inhibition” value is on record?
A: 4.044%

Q: `CCCCC(CC)CN1C(=O)C(c2ccccc2)(c2ccccc2)N=C1N` (stereo not shown) [TCMDC-136814] was tested. Which “% Inhibition” value did it give?
A: -93.32%

Q: Which “% Inhibition” value does the source give for `CC(C)N1CCN(c2ccc(OCCCN3CCN(c4cccc(Cl)c4Cl)CC3)c(C(F)(F)F)c2)CC1` [TCMDC-136647] here?
A: -2.358%

Q: With `O=C1CCCN1CCCNCc1cccc(-c2ccc(-c3nc4ccc(C(F)(F)F)cc4[nH]3)cc2)c1` [TCMDC-132761] as the compound, how does the “% Inhibition” value read?
A: -39.05%

Q: With `O=C(Nc1ccc(Cl)c(C(F)(F)F)c1)N[C@H]1CCN(CCCCCNC(=O)C2CC2c2ccc(Cl)c(Cl)c2)C1` (stereo partly shown) [TCMDC-136274] as the compound, how does the “% Inhibition” value read?
A: 80.05%

Q: How did the “% Inhibition” value turn out when `CN(C)c1ccc(-c2ccc(C(=O)NC3CCN(Cc4ccc5c(c4)OCCO5)CC3)s2)cc1` [TCMDC-134339] was run?
A: -48.84%

Q: Which “% Inhibition” value does the source give for `COc1ccc2nccc([C@@H](O)CN3CCC(CO)(NCc4cc5ccccc5o4)CC3)c2c1` [TCMDC-140494] here?
A: 12.97%

Q: How did the “% Inhibition” value turn out when `CCOC(=O)c1[nH]c(-c2ccccc2)nc1-n1nc(C)cc1C` [TCMDC-131622] was run?
A: -5.185%

Q: For `COc1ccc2c(=O)c(I)c(C)[nH]c2c1` [TCMDC-138141], which “% Inhibition” value is on record?
A: 64.56%

Q: Which “% Inhibition” value does the source give for `Nc1nonc1-c1nc2c(-c3cccc(Cl)c3)nccc2n1CCCNC(=O)Cc1ccc(Cl)cc1` [TCMDC-135207] here?
A: 32.87%

Q: How did the “% Inhibition” value turn out when `CC1CN(Cc2cccc(-c3ccc(-c4nc5cc(F)ccc5[nH]4)cc3)c2)CC(C)O1.O=C(O)C(F)(F)F` (stereo not shown) [TCMDC-133818] was run?
A: 13.23%

Q: How did the “% Inhibition” value turn out when `COc1ccc(CCCN2C(=O)C(c3ccccc3)(c3ccccc3)N=C2N)cc1` [TCMDC-136503] was run?
A: -39.16%

Q: For `CC(C)(C)c1ccc(CN2CCC(CNC(=O)c3cc(-c4cccc(Cl)c4)cs3)C2)cc1` (stereo not shown) [TCMDC-134446], which “% Inhibition” value is on record?
A: 98.88%

Q: Which “% Inhibition” value does the source give for `O=C(Nc1cccc(CN2CCCN(Cc3ccc(O)cc3)CC2)c1)c1cccc(F)c1` [TCMDC-141816] here?
A: -13.75%

Q: `O=C(CSc1ccccn1)Nc1c(F)cccc1F` [TCMDC-123935] was tested. Which “% Inhibition” value did it give?
A: 16.99%

Q: How did the “% Inhibition” value turn out when `COc1cccc(-c2ccc(O)c(CNCCc3cccc(F)c3)c2)n1` [TCMDC-124645] was run?
A: 3.898%

Q: `N#Cc1cccc(NC(=O)Nc2cccc(-c3ccc(-c4nc5ccc(C(F)(F)F)cc5[nH]4)cc3)c2)c1` [TCMDC-133191] was tested. Which “% Inhibition” value did it give?
A: -49.97%

Q: For `Cc1ccc(-n2c(Sc3ncnc4sccc34)nnc2N2CCCC2)cc1` [TCMDC-125247], which “% Inhibition” value is on record?
A: 65.97%

Q: `Cc1onc(-c2c(F)cccc2Cl)c1C(=O)Nc1ccccc1I` [TCMDC-125644] was tested. Which “% Inhibition” value did it give?
A: -7.209%

Q: With `Cc1cc(N[C@@H](Cc2ccccc2)C(=O)NCCc2ccccc2)nc(NCCOc2ccccc2)n1` [TCMDC-134879] as the compound, how does the “% Inhibition” value read?
A: 65.02%

Q: `COc1cccc(-c2cc(C(=O)Nc3cc(Oc4ccc(O)cc4)cc([N+](=O)[O-])c3)on2)c1` [TCMDC-125290] was tested. Which “% Inhibition” value did it give?
A: -10.41%

Q: `Nc1c(Cl)cc(C(O)CNCCCCCCCCCc2ccccn2)cc1Cl` (stereo not shown) [TCMDC-132100] was tested. Which “% Inhibition” value did it give?
A: 20.05%

Q: `O=c1cc(NCCCNCc2ccc(Cl)c(Cl)c2)[nH]c2cc(Cl)ccc12` [TCMDC-139401] was tested. Which “% Inhibition” value did it give?
A: 50.55%

Q: `CC(C)(C)c1ccc(CN2CCC(CNC(=O)c3cc(-c4cccc(F)c4)cs3)C2)cc1` (stereo not shown) [TCMDC-134444] was tested. Which “% Inhibition” value did it give?
A: 110.8%

Q: With `Nc1ccc(-c2ccc(NC(=O)Nc3ccccc3)cc2)cn1` [TCMDC-133409] as the compound, how does the “% Inhibition” value read?
A: 8.914%

Q: How did the “% Inhibition” value turn out when `Cc1ccc(-c2cncc(-c3cc(NC4CCN(Cc5ccccc5)CC4)nc(-c4ccccc4)n3)c2)cc1` [TCMDC-125588] was run?
A: 17.17%

Q: With `CCc1cn2c3c(cc(C(=O)N[C@@H](Cc4ccccc4)[C@H](O)CNCCOC)cc13)N(C)S(=O)(=O)CC2` [TCMDC-135799] as the compound, how does the “% Inhibition” value read?
A: 12.82%

Q: With `CN1CCN(CCCN(Cc2ccc(-c3cccc(CNC4CCCC4)c3)cc2)C(=O)Nc2ccccc2)CC1` [TCMDC-140605] as the compound, how does the “% Inhibition” value read?
A: 107.6%

Q: With `CCCOc1c(CCNCCCCNCCc2ccc3ccccc3c2OCCC)ccc2ccccc12` [TCMDC-137950] as the compound, how does the “% Inhibition” value read?
A: 113.4%

Q: How did the “% Inhibition” value turn out when `O=C(NC1CCCC1)c1ccc(N2CCC(NCc3cc4cc(Cl)ccc4[nH]3)CC2)cc1` [TCMDC-124662] was run?
A: -4.187%

Q: Which “% Inhibition” value does the source give for `Cc1ccc(Nc2cc(C)nn2-c2nc(C)cc(=O)[nH]2)cc1` [TCMDC-123713] here?
A: 62.43%

Q: With `CN1CCN(CC(=O)Nc2cccc(-c3ccc(-c4nc5ccc(C(F)(F)F)cc5[nH]4)cc3)c2)CC1` [TCMDC-136984] as the compound, how does the “% Inhibition” value read?
A: -3.609%

Q: For `CCOc1ccccc1CCNCC1CCN(CC2CCCCC2)CC1` [TCMDC-141347], which “% Inhibition” value is on record?
A: 95.36%
